According to PubChem BioAssay (NCATS):
Inconclusive results are not listed. Where a call stands in place of a potency, no number is given. Activity calls are given as the source filed them. The call rests on the fitted dose curve; in most records, active means well fitted inhibition curve with a large enough effect; inconclusive means small, poorly fitted or top-dose-only effect; inactive means flat fitted curve, though single readings scatter.

These molecules were tested against Calcium and integrin-binding protein 1 (Homo sapiens) (UniProt Q99828) (assay: Primary qHTS for Identification of Calcium Integrin Binding Protein 1 (CIB1) Competitor (AID 1508620;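 further: GST tagged CIB1 binding a fluorescein labelled alphaIIb integrin peptide tracer; top concentration of the series differs between compounds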)). Settings: CIB1-GST / FITC-alphaIIb peptide fluorescence polarization; series mostly up to 57.7 µM.
Procedure, shortened: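 CIB1-GST (1 uM final) and compound incubated 15 min at room temperature before adding FITC-alphaIIb peptide tracer (100 nM final). Competition for binding read by fluorescence polarization (ex 480, em 540) after another 15 min at room temperature.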

Chain of Calcium and integrin-binding protein 1 (Homo sapiens) (Q99828 whole entry, looked up): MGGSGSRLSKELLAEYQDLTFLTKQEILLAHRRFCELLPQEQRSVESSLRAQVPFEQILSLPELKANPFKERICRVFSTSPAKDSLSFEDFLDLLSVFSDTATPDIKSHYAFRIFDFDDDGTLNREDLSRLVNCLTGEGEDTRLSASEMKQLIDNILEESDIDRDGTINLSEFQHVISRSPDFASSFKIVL

SMILES | Potency
O=C(C=CC=Cc1ccc2c(c1)OCO2)N1CCCCC1 | inactive
CC(=CC(=O)Nc1ccccc1C(=O)O)c1ccc2ccccc2c1 | inactive
CC[C@H](CC[C@@H](C)[C@H]1CC[C@H]2[C@@H]3CC=C4C[C@@H](O)CC[C@]4(C)[C@@H]3CC[C@]12C)C(C)C | inactive
Cc1[nH]c(C=C2C(=O)Nc3ccccc32)c(C)c1CCC(=O)O | inactive
C[C@]12C=CC(=O)N[C@@H]1CC[C@H]1[C@H]3CC[C@@H](C(=O)Nc4cc(C(F)(F)F)ccc4C(F)(F)F)[C@@]3(C)CC[C@@H]12 | inactive
COc1cc(C)c(Sc2cnc(NC(=O)c3ccc(CNC(C)C(C)(C)C)cc3)s2)cc1C(=O)N1CCN(C(C)=O)CC1 (stereo unspecified) | inactive
Cc1nc(NC(=O)N2CCC[C@@H]2C(N)=O)sc1-c1ccnc(C(C)(C)C(F)(F)F)c1 | inactive
O=c1[nH]c(=O)n([C@H]2C[C@@H](O)[C@@H](CO)O2)cc1F | inactive
CCOc1cc2ncc(C#N)c(Nc3ccc(OCc4ccccn4)c(Cl)c3)c2cc1NC(=O)C=CCN(C)C | inactive
CCCCCN=C(N)NN=Cc1c[nH]c2ccc(OC)cc12 | inactive
Cc1onc(-c2ccccc2)c1C(=O)N[C@@H]1C(=O)N2[C@@H](C(=O)O)C(C)(C)S[C@@H]12 | inactive
